High-throughput results from PubChem BioAssay.
Hits are enriched below; roughly 8.3% of the tested compounds scored in any of these assays.
SW480 rerep: DNA re-replication induction in SW480 cells | SW480 DNA re-replication, Hoechst DNA content imaging, 48 h | Potency, µM (titrated, usually from 46.1 µM), for the others: at the highest dose re-replication activation, most hits filed as activators | hit rate 1.8% among 340,000 | AID 624297; also: potency is read from the fitted curve at half-maximal effect; % of control where 0% means no effect; nearly all actives have a fitted effect of over 55% in size
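Compounds, transferred as 23 nL by pin tool, were incubated with cells for 48 hr; DNA content per nucleus was then quantified by Hoechst staining and fluorescence plate imaging.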
Giardia kill: Giardia lamblia killing | activity change, % at 7.66 µM, hits read low | Giardia lamblia trophozoite viability | hit rate 0.15% among 340,000; in the data active = activity change below about -80%; inconclusive = between about -30% and that limit;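 also: parasites exposed to compound for two days anaerobically before the ATP read; % is scaled to controls: 0 for no effect and ±100 for the full control effect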
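Giardia trophozoites, 100 cells per well, were exposed to compounds for 48 hrs at 37 deg C under anaerobic conditions; viability was then read as ATP content by bioluminescence after 15-30 min at room temperature.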
MCF10A rereplic: inducers of DNA re-replication in MCF 10A breast cells; MCF 10A DNA re-replication, Hoechst nuclear intensity, 48 h; hit rate 2.9% among 350,000; Potency, µM (top dose mostly 46.1 µM), for the others: at the highest dose activity, positive = re-replication, actives largely listed as activators; AID 624296; also: potency is read from the fitted curve at half-maximal effect; % of control where 0% means no effect; nearly all actives have a fitted effect of over 50% in size
VP16 counter: inhibits Gal4-VP16 luciferase reporter, ROR gamma counter-screen; Drosophila S2 Gal4-VP16 UAS-luciferase, luminescence, 20 h; Potency, µM (top dose mostly 53.6 µM), for the others: at the highest dose activity, negative = inhibition, most hits filed as inhibitors; hit rate 3.5% among 310,000; AID 2546;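 also: Gal4-VP16 expression switched on by copper sulfate through the metallothionein promoter; potency is read from the fitted curve at half-maximal effect; % is scaled to controls: 0 for no effect and ±100 for the full control effect; nearly all actives have a fitted effect of over 50% in size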
RORgamma inh: ROR gamma (mouse) transcription inhibition; P51450; Drosophila S2 Gal4-RORgamma UAS-luciferase reporter, 20 h; Potency, µM (series often up to 53.6 µM), without a hit: at the top dose activity change, negative = inhibition, actives largely listed as inhibitors; hit rate 5.4% among 310,000; also: potency is read from the fitted curve at half-maximal effect; % is scaled to controls: 0 for no effect and ±100 for the full control effect; nearly all actives have a fitted effect of over 60% in size
Target sequence (P51450 whole entry, looked up, the tested form may be a part): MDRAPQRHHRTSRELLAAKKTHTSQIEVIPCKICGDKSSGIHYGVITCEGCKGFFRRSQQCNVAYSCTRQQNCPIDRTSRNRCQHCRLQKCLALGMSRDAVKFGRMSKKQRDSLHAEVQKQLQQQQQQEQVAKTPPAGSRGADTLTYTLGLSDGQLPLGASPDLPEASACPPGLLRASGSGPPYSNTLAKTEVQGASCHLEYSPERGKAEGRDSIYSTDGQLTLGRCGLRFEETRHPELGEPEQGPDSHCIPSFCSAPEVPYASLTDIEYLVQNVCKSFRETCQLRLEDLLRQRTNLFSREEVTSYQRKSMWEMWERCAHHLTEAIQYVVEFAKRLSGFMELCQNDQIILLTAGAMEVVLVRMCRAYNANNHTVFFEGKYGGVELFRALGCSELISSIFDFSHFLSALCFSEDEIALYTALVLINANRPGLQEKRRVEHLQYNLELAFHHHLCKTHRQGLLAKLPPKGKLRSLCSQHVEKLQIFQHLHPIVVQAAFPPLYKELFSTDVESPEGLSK
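Luciferase reporter read in Schneider cells carrying Gal4-RORγ (mouse) and UAS-Photinus luciferase; cells given compound 1 h before 700 uM copper sulfate induction, then incubated 20 h at ambient temperature.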
Chronic BCR inh: inhibitors of chronic active B-cell receptor signaling; AID 493014; ABC-DLBCL IkBa-CBG/CBR reporter, luminescence ratio, 4 h; Potency, µM (series often up to 46.1 µM), for inactives: at the top dose activity change, negative = inhibition, actives largely listed as inhibitors; hit rate 0.05% among 340,000; active = well fitted inhibition curve with a large enough effect in the signal ratio, with a control signal flat, not every such curve was filed as active; inconclusive = small, poorly fitted or top-dose-only effect, or effect the other way, or a change in a side signal; the % refers to the signal ratio;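 also: potency is read from the fitted curve at half-maximal effect; plate controls were basal doxycycline-induced cells for no effect and cells given 10 µM MG132 for full effect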
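TMD8 human ABC-DLBCL cells with doxycycline-inducible IκBα–green luciferase fusion and unfused red luciferase, in 0.5% FBS medium; compounds up to 46 uM, 4 h at 37C. Green/red luminescence ratio, filter-overlap corrected, fitted to concentration-response curves.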
An asterisk follows results filed as active; ? = inconclusive; . = no result shown; [ ] = remark or other dose. Unless noted, calls follow the shape of the dose curve; as a rule, active = well fitted curve in the direction sought with a large enough effect; inconclusive = small, poorly fitted or top-dose-only effect, or another doubt; inactive = no such curve, though single readings can be large; an effect the other way counts as inactive or inconclusive.

SMILES	SW480 rerep	Giardia kill	MCF10A rereplic	VP16 counter	RORgamma inh	Chronic BCR inh
Cc1ccc(C)c(CSc2nc3[nH]ncc3c(=O)[nH]2)c1	3.7µM*	-15	?	-13%	-22%	-20%
COC(=O)c1cc(Br)ccc1N(Cc1cc(OC)cc(OC)c1)S(C)(=O)=O	-3%	?	15%	.	.	2%
[O-][n+]1c2ccccc2c2n1CCN=C2c1ccc(Cl)cc1	-11%	-84*	-2%	.	.	?
Cc1cc(O)cc2c(=O)c3ccccc3sc12	?	-4	18µM*	1%	-31%	17%
O=C(Nc1ccccc1)c1cccc(S(=O)(=O)NC2CCCC2)c1	1%	11	2%	-10%	6%	1%
CCC1=NN(C(=O)c2ccc(C)cc2)C(O)(c2ccc(Br)cc2)C1 (centres undefined)	-3%	10	18%	13µM*	?	?
Cc1c(N2C(=O)/C(=C\c3ccccc3O)SC2=S)c(=O)n(-c2ccccc2)n1C	18µM*	26	?	?	?	?
CCN(CC(=O)Nc1ccc2c(c1)OCCO2)S(=O)(=O)c1ccccc1	-2%	10	-35%	.	.	-9%
CC1CCN(S(=O)(=O)c2cn(CC(=O)N3CCN(c4cccc(C(F)(F)F)c4)CC3)cn2)CC1	11%	-9	3%	-2%	?	1%
Cc1c(C(=O)Nc2nc3ccccc3[nH]2)oc2c(Cl)cccc12	?	4	?	6.3µM*	10%	?
O=C(CSc1nc2ccc(Nc3nc(N4CCOCC4)nc(N4CCOCC4)n3)cc2s1)Nc1ccccc1F	2.9µM*	15	2.1µM*	-24%	-33%	-13%
O=C(NC1=NCCS1)c1cc2ccccc2o1	-1%	?	2%	8.9µM*	7.1µM*	?
O=c1oc2c(CN3CCCCCC3)c(O)ccc2cc1-c1nc2ccccc2[nH]1	.	.	.	0%	15%	1%
COc1ccc(CC(=O)Nc2c(C(=O)N3CCN(c4ccccc4OC)CC3)oc3ccccc23)cc1OC	-2%	20	-3%	-4%	-4%	0%
O=C(Nc1sc2c(c1C(=O)O)CCC2)c1cccc(Cl)c1	-10%	-28	?	-10%	?	?
COc1cccc(N2CC(C(=O)Nc3nnc(SCC(=O)Nc4ccc(NC(C)=O)cc4)s3)CC2=O)c1 (centres undefined)	-2%	-6	6%	-4%	-5%	-6%
O=C(Nc1c2ccccc2nc2ccccc12)C(Cl)(Cl)Cl	?	3	13µM*	?	?	1%
CCc1nc(Nc2ccc(OC)cc2OC)c2oc3ccccc3c2n1	?	9	?	-29%	?	?
CC(NC(=O)CN(c1cccc(C(F)(F)F)c1)S(=O)(=O)c1ccc(Cl)c([N+](=O)[O-])c1)c1ccccc1 (centres undefined)	?	7	?	?	?	?
Cc1ccc(N(C(C)C(=O)N2CCOCC2)S(C)(=O)=O)cc1C (centres undefined)	23µM*	-8	-13%	4%	9%	2%
Cc1ccccc1NC(=O)c1sc2nc3c(c(-c4ccco4)c2c1N)CCCC3	16µM*	3	?	2%	9%	1%
Cc1[nH]c(=O)c(C#N)c(C)c1Cc1ccc(Cl)cc1Cl	9%	-1	5%	-7%	0%	?
CCCCOC(=O)c1ccc(NC(=O)c2nn(C)cc2Br)cc1	-2%	-3	7%	3.5µM*	37%	-11%
Cn1c(=O)n(CCCOc2ccc(Br)cc2)c2ccccc21	2%	-1	2%	?	10µM*	.
CCOC(=O)c1c(C=O)c2sc(C)cc2n1C	-13%	-1	-17%	-6%	-24%	?
SMILES	SW480 rerep	Giardia kill	MCF10A rereplic	VP16 counter	RORgamma inh	Chronic BCR inh
CC1(C)CC(=O)C2=C(C1)N(c1ccc(F)cc1)C(=O)NC2(C(F)(F)F)C(F)(F)F	-5%	9	3%	-7%	11µM*	2%
COc1ccc(Cn2c(C3CCCCC3)nc3c(c(=O)c4ccccc4n3C)c2=O)cc1	-4%	-22	-2%	-4%	-13%	?
COc1ccc(/C=C/c2nc(C#N)c(NCCN(C)C)o2)cc1OC	?	31	?	-14%	-2%	-1%
Cc1nc(SCC(=O)NNC(=O)c2ccc(F)cc2)c2ccccc2n1	-15%	-6	3%	.	.	?
Nc1nc2ccccc2n1C(=O)c1ccc(F)cc1	0%	-23	-6%	11µM*	2.2µM*	?
O=C(CCC(=O)Nc1ccc(Cl)cc1Cl)N/N=C/c1ccc([N+](=O)[O-])o1	4.6µM*	-82*	?	16µM*	?	2%
Cc1c(F)cccc1NS(=O)(=O)c1ccc2c(c1)c(C)cc(=O)n2C	3%	-5	1%	?	-4%	?
COc1ccc2nc(-c3cccc(N)c3)[nH]c2c1	1%	?	4%	13µM*	?	?
CCn1c(SCC(=O)N2CCC(C)CC2)nc2c1c(=O)n(C)c(=O)n2C	-6%	4	6%	-1%	24%	2%
CC(C)=CCC/C(C)=C/C=N/NC(=O)c1ccccc1[N+](=O)[O-]	-2%	-9	?	11µM*	6.3µM*	-15%
O=C(O)CCC(=O)N1CCN(c2nc(-c3ccccc3Cl)c3cc(Br)ccc3n2)CC1	-1%	6	21µM*	-19%	21%	?
O=C(NCc1ccco1)c1nc2c(nnn2Cc2ccccc2Cl)c(=O)[nH]1	0%	-7	7%	7.9µM*	14µM*	?
COc1cc(CNc2ccc(N3CCN(C(C)=O)CC3)cc2)ccc1OCc1ccc(F)cc1	1%	-8	10µM*	-6%	?	?
Cc1cc(Nc2cccc(Cl)c2)nc(-c2ccccc2O)n1	29µM*	-1	?	-9%	31%	?
CC1CCN(C(=O)c2[nH]cnc2C(=O)N[C@@H](Cc2ccccc2)C(=O)OC(C)(C)C)CC1	14%	-19	-19%	20µM*	?	1%
O=C1C=CC(=O)N1c1ccccc1N1C(=O)C=CC1=O	2.3µM*	7	?	.	.	.
Cc1ccc(C(=O)Nc2ccccc2N2CCOCC2)cc1S(=O)(=O)N1CCOCC1	-28%	-14	?	.	.	0%
O=C(NC(=S)Nc1ccccn1)c1ccc([N+](=O)[O-])cc1	?	?	0%	11µM*	5µM*	1%
Cc1ccc(C(=O)NCCCc2ccccc2)c(Cl)c1	4%	6	5%	-17%	11µM*	?
O=C(CSc1nc(=O)n(CCCN2CCOCC2)c2c1CCC2)Nc1ccccc1F	-100%	-4	1%	.	.	-3%
